# About 83,000 compounds went through this panel and 20% of them were active in at least one assay; those are over-represented in the sample as a whole.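 Single-dose data. Exposure time 48 hours. Values below 10 considered active.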 The source made the active and inactive calls.
# System: HL-60(TB) leukemia
# Assay: NCI-60 one-dose screen, 48 h (100 = growth as untreated, 0 = no growth, -100 = all killed)
# Settings: 10 µM unless noted
row,SMILES,growth
1,COc1ccc(OC2=CC(=O)c3ccc(C)nc3C2=O)cc1,52.1% (inactive)
2,Cc1nnc(/N=C2\NC(=O)/C(=C/C=C/c3ccccc3)S2)s1,75.3% (inactive)
3,COc1ccc(C(=O)NCCNc2nccc(-c3c(-c4ccc(F)cc4)nc4sccn34)n2)cc1,88.9% (inactive)
4,Cc1ccc(S(=O)(=O)Nc2ccccc2)cc1N,96% (inactive)
5,Cc1ccc(NC2CC(=O)N(c3c(C)cc(C)cc3C)C2=O)c(C)c1 (stereo not given),102% (inactive)
6,CN1CCN(CCOc2ccc(-c3cnc4c(-c5ccc(C(F)(F)F)cc5)cnn4c3)cc2)CC1,-32.5% (active)
7,CCN1CCN(c2ccc(Nc3ncnc4c3nnn4CCc3cc(OC)cc(OC)c3)cc2)CC1,87.8% (inactive)
8,Nc1nc(-c2cccc(Br)c2)cc(-c2cc3ccccc3oc2=O)n1,100% (inactive)
9,COc1cc(-c2nc3ccccc3[nH]2)ccc1OCc1nnc(-c2ccc(Br)cc2)o1,84.2% (inactive)
10,Cc1nc2c(c(-c3ccccc3)n1)Cc1c(ccc3ccccc13)O2,103% (inactive)
11,Cc1cnc(N)nc1OCC(C)(C)CNC(=O)c1cccc(-c2ccc(S(=O)(=O)Nc3ccc4c(c3)N(C(=O)C3CC3)CCC4)cc2)c1,18.2% (inactive)
12,Cc1cn(-c2nc3c(c(NCc4ccccc4)n2)COCC3)c2cccc(C(N)=O)c12,71.1% [0.5 µM] (inactive)
13,COc1ccc(C2=Nc3c(N)ncnc3NC(c3ccc4c(c3)OCO4)C2)cc1 (stereo not given),124% (inactive)
14,CCCCCCCCCCCCCCCC(=O)OC[C@@]1(O)C[C@@]23CC[C@@H]4C(C)(C)CCC[C@@]4(C)[C@@H]2CC[C@H]1C3,73.3% (inactive)
15,C=CC(=O)Nc1cccc(Oc2nccc(Nc3nnc(-c4ccc(Br)cc4)s3)n2)c1,121% (inactive)
16,COc1ccc(-c2c(-c3cc(OC)c(OC)c(OC)c3)noc2N)cc1,12.5% (inactive)
17,COC(=O)/C=C1/CCC2C3CCC4=CC(=O)C(Br)CC4(C)C3C(=O)CC12C (stereo not given),75.1% (inactive)
18,NS(=O)(=O)c1ccc(-c2cc(-c3nnc(SCC(=O)Nc4ccc(C(=O)/C=C/c5ccc(Cl)cc5)cc4)n3-c3ccccc3)c3ccccc3n2)cc1,92.2% (inactive)
19,CCc1ccc(NC(=O)N[C@@H](Cc2cc(F)cc(F)c2)C(=O)N[C@@H]2C(=O)N3C[C@H](O)C[C@H]3C(=O)N3CCOC[C@H]3C(=O)N[C@@H](C)C(=O)N3C[C@H](C)C[C@H]3C(=O)O[C@H]2C)cc1,23.8% (inactive)
20,Cc1ccnc(Nc2ccc([N+](=O)[O-])c(NCCN3CCOCC3)n2)c1,-14.9% (active)

row,SMILES,growth
1,COc1ccc(/C=N/Nc2c3ccccc3nc3ccccc23)cc1,92.9% (inactive)
2,O=C(O)C1(Cc2cccc(Nc3nccs3)n2)CCC(Oc2cccc(Cl)c2F)CC1 (stereo not given),50.7% (inactive)
3,COc1ccc(-c2ccc(-c3ccc(C(=N)N)s3)s2)cc1Cl,-41.8% (active)
4,COc1cc2c(Nc3ccc(S(N)(=O)=O)cc3)ncnc2c(OC)c1OC,91.5% (inactive)
5,CCCCCCCCCCCCS(=O)CC(C)O (stereo not given),99% (inactive)
6,COc1ccc2nc3cc(Cl)ccc3c(Nc3ccc(O)c(CN4CCCC4)c3)c2c1,-51% (active)
7,CCOc1ccccc1Cn1ccnc1CCc1c(Cl)c(O)cc(O)c1C(=O)OC,106% (inactive)
8,CC(C)(C)NCCC(O)c1cc(C(F)(F)F)nc2c(C(F)(F)F)cccc12 (stereo not given),73.5% (inactive)
9,CN(C)c1ccc2cc(-c3ccc(Cl)c(Cl)c3)c(N)nc2c1,10.5% (inactive)
10,CC(=O)OC(C)C(=O)NCC(C)O (stereo not given),86.9% (inactive)
11,C/C(Cc1ccc(Cl)cc1)=C(\c1ccc(OCCN2CCCCCC2)cc1)c1ccc(OC(=O)c2ccccc2)cc1,23.1% (inactive)
12,COC1CC(N)C2OC(c3ccccc3)OCC2O1 (stereo not given),102% (inactive)
13,CCCCc1ccc2nc(NC(=O)OC)[nH]c2c1,-65.6% (active)
14,NC(=S)NS(=O)(=O)c1ccc(N)cc1,94.5% (inactive)
15,N#Cc1c(-c2ccccc2)cc(-c2ccc(Nc3nc(Nc4ccc(Cl)cc4)nc(Nc4ccc(Cl)cc4)n3)cc2)nc1N,15.6% (inactive)
16,CC1CN(C2CCCCC2)C(=S)N(c2ccccc2)C1=O (stereo not given),85% (inactive)
17,NCCCCCCNc1cc(-c2cccc(OC(F)(F)F)c2)nc2ccc(N3CCCC3)cc12,-60.2% (active)
18,COC(=O)c1c2c(n3ccc(C)cc13)C(=O)c1ccccc1C2=O,57.6% (inactive)
19,CN1C(=O)/C(=C/c2ccc(C(=O)Nc3ncc(Cc4ccc(F)cc4)s3)cc2)SC1=S,37.6% (inactive)
20,CCOC(=O)/C(C)=C\c1ccc(OC)c(OC)c1,88.4% (inactive)

# Source: PubChem BioAssay (NCI)
